The values below come from PubChem BioAssay (NCATS).

SMILES strings stand for the structures. Inconclusive results are not listed. Unmarked numbers belong to inactive results. Calls follow the shape of the dose curve; as a rule, active = well fitted inhibition curve with a large enough effect; inconclusive = small, poorly fitted or top-dose-only effect, or effect the other way; inactive = flat fitted curve, though single readings scatter.

ATP-dependent 6-phosphofructokinase (Trypanosoma brucei brucei), sequence (O15648 whole entry, looked up): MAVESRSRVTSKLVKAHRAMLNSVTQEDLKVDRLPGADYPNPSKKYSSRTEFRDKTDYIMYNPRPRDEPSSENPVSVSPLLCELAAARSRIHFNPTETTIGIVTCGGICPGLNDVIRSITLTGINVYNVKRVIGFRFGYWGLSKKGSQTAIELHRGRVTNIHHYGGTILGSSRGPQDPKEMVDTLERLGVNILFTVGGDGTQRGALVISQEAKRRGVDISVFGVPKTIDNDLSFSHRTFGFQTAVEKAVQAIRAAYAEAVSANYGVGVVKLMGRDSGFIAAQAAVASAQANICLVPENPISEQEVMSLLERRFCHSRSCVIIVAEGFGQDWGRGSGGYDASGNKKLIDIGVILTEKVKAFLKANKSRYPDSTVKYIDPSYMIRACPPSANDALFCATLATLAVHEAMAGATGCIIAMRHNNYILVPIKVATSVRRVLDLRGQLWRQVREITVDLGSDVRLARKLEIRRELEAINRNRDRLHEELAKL

In the assay the target is ATP-dependent 6-phosphofructokinase (Trypanosoma brucei brucei) (UniProt O15648). The experiment in a line: qHTS Assay to Find Inhibitors of T. brucei phosphofructokinase: hit validation (AID 492961).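 Also: luminescence reports ADP formed as PFK phosphorylates fructose-6-phosphate with ATP.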 The settings on record: T. brucei PFK, ADP-Glo luminescence; series mostly up to 51.4 µM; activity change, negative = inhibition: at the top concentration. The source says:
NIH Molecular Libraries Probe Production Network [MLPCN] NIH Chemical Genomics Center [NCGC] Grant: 1 R03 MH092153-01 PI Name: Malcolm Walkinshaw, University of Edinburgh NCGC Assay Overview: Various species of the protozoan family Trypanosomatidae are responsible for a range of serious human diseases in tropical and subtropical areas of the world. […] Many of the disorders caused by trypanosomatids are fatal if left untreated, but most currently used drugs are inefficient and toxic. […] Oxidative metabolism involving the mitochondrial tricarboxylic acid cycle and oxidative phosphorylation are repressed in these parasites, and recent RNA interference (RNAi) experiments have shown that even partial depletion of certain individual glycolytic enzymes can lead to the death of cultured parasites. One such glycolytic enzyme, phosphofructokinase (PFK), catalyzes the formation of fructose-1,6-bisphosphate (F1,6BP) and ADP from fructose-6-phosphate (F6P) and ATP, and in many metabolic circumstances makes an important contribution to the control of flux through the glycolytic pathway. As a specific glycolytic target, PFK is particularly attractive as it catalyzes the first irreversible step in glycolysis, and structural and kinetic studies have shown very substantial and essential differences from corresponding host enzymes, allowing for the discovery of parasite-selective inhibitors. The goal of this screen is to find small-molecule inhibitors of T. brucei PFK using a biochemical assay that measures PFK activity as a function of ADP production. A luminescence-based assay for T. brucei PFK activity has been developed which uses luciferase to detect production of ADP. Traditional luciferase-based nucleotide detection reagents rely on ATP production as a direct substrate for the luciferase reaction; however, PFK catalyzes the transfer of a phosphate from ATP to F6P, resulting in the net depletion of ATP. To directly measure the ADP product of the PFK reaction, we used the ADP-Glo detection kit (Promega), which utilizes two separate reactions to 1) deplete all remaining uncatalyzed ATP and 2) convert all remaining ADP to ATP, which is then detected through a traditional luciferase-coupled reaction. Compounds were screened as a concentration-titration series that ranged from 57 uM to 0.7 nM.
NCGC Assay Protocol Summary: Substrate buffer was dispensed into white, solid 1536-well plates at 3uL/well in 0.1M triethanolamine (TEA) buffer, pH 8.0, containing final concentrations of 5 mM MgCl2, 0.01% Tween20, 0.5 mM fructose-6-phosphate (F6P) and 0.1mM ATP. Then, 23 nL of compounds or DMSO were delivered to each well using a pin tool. One uL T. brucei PFK (0.1M TEA, 0.01% Tween20, 0.1% bovine serum albumin (BSA) and 1.25nM PFK, final concentrations) was then dispensed, and plates were incubated at room temperature for 45 min. The luminescent detection reagent, ADP-Glo (Promega), was then added in two steps: the first reagent, ADP-Glo (which converts remaining uncatalyzed ATP), was added at 2.5uL/well and incubated for ten minutes at room temperature, and the second component, Kinase Detection reagent (which converts ADP to ATP as a substrate for luciferase-based luminescence), was added immediately after at 5uL/well, followed by one final ten minute room temperature incubation. The plates were measured on a ViewLux plate reader for luminescent signal using a clear filter with a one second exposure. The %Activity was determined from the corrected luminescence values. As no specific T. brucei PFK inhibitors have been identified in the literature, 1x (1.25nM) and 0x PFK enzyme controls (untreated) were included to normalize %Activity of identified inhibitors; 0x enzyme values corresponded to 100%Activity (full inhibition), while 1x PFK enzyme values were used to normalize 0%Activity (no inhibition). Concentration-response curves were fitted to the signals arising from the resulting luminescence. […]
`C[C@H](CCCC(C)(C)O)[C@H]1CC[C@H]2[C@@H]3CC=C4C[C@@H](O)CC[C@]4(C)[C@H]3CC[C@]12C`: the “activity change, negative = inhibition” value is 4.14%.
The figure for `CC(CCc1ccc(O)cc1)NCC(O)c1ccc(O)cc1` (stereo not given) is -5.11%.
In the case of `NC(=O)[C@@H]1CCCN1C(=O)[C@H](Cc1cnc[nH]1)NC(=O)[C@@H]1CCC(=O)N1` it was -4.27%.
The figure for `NC(=O)[C@H]1O[C@@H](O)[C@H](O)[C@@H](O)[C@@H]1O` is -5.54%.
Consider `Nc1ncnc2c1ncn2CCOCP(=O)(O)O`, for which the “activity change, negative = inhibition” value is -2.02%.
The figure for `CSCCC(N)C(=O)O` (stereo not given) is -4.76%; for `O=C1N=C2SCCN2C(=O)C1Cc1ccc(Cl)cc1` (stereo not given) it is 3.16%.
The figure for `CCN(CC)C(=S)S` is 7.93%; for `CCCCCCCCCCCCCC(=O)OCC(COP(=O)([O-])OCC[N+](C)(C)C)OC(=O)CCCCCCCCCCCCC` (stereo not given) it is 6.03%; for `CC(C)=CCC/C(C)=C/CC/C(C)=C/CC/C=C(\C)CC/C=C(\C)CCC=C(C)C` it is 5.85%.
In the case of `O=[N+]([O-])c1c(Cl)cccc1-c1c[nH]cc1Cl` it was -7.59%; in that of `C#C[C@]1(O)CC[C@@H]2[C@H]3CCC4=CC(=O)CC[C@H]4[C@H]3C(=C)C[C@@]21CC`, 11.4%.
For `FC(F)(F)C(F)(F)C(F)(F)C(F)(F)C(F)(F)F`, the “activity change, negative = inhibition” value is 2.6%.
In the case of `CCCCC[C@H](O)/C=C/[C@@H]1[C@H]2C/C(=C/CCCC(=O)O)O[C@H]2C[C@H]1O` it was 9.58%; in that of `c1ccc2ccccc2c1`, -3.43%.
The figure for `CN(C)CCOc1ccc(/C(=C(/CCCl)c2ccccc2)c2ccccc2)cc1` is -5.67%; for `C/C(=C\C(=O)OCCCCCCCCC(=O)O)C[C@@H]1OC[C@H](C[C@@H]2O[C@H]2[C@@H](C)[C@H](C)O)[C@@H](O)[C@H]1O` it is 2.38%.
The figure for `CC1C(=O)CC2C3(C)CCC2(C(C)C(=O)O)C(=O)C13` (stereo not given) is 0%; for `Cc1c(C)c2c(c(C)c1OC(=O)CCC(=O)O)CC[C@@](C)(CCC[C@H](C)CCC[C@H](C)CCCC(C)C)O2` it is -0.925%; for `CC(C)[C@H](N)C(=O)OCC(CO)OCn1cnc2c(=O)[nH]c(N)nc21` (stereo not given in full) it is -1.92%.
Consider `COc1ccc(C(=O)c2ccc(C)cc2)c(O)c1`, for which the “activity change, negative = inhibition” value was -0.436%.
With `O=C(O)/C=C/c1ccccc1`, the “activity change, negative = inhibition” value was -3.79%.
The figure for `CN1C(=O)OC(C)(C)C1=O` is 4.53% [at 24.3 µM]; for `O=C(Nc1ccc(O)cc1)c1ccccc1O` it is -2%.
Consider `O=P(O)(O)OP(=O)(O)O`, for which the “activity change, negative = inhibition” value was -13.3%.
Consider `CCC(C)[C@@H](N)C(=O)O` (stereo not given in full), for which the “activity change, negative = inhibition” value was 4.47%.
The figure for `OCC1(CO)COC(C(Cl)(Cl)Cl)OC1` is -2.43%.
The figure for `CC(C)CCC[C@@H](C)[C@H]1CC[C@H]2[C@@H]3CC=C4C[C@@H](O)CC[C@]4(C)[C@H]3CC[C@]12C` is -5.49%.
In the case of `OC1OC[C@@H](O)[C@H](O)[C@@H]1O` (stereo not given in full) it was -1.73%; in that of `CNC(=O)C[C@@H](N)C(=O)N[C@@H](C(=O)N[C@@H]1C(=O)N2[C@@H]1SC(C)(C)[C@@H]2C(=O)O)c1ccc(O)cc1`, 3.96%; in that of `O=P(O)(O)OC[C@H]1O[C@](O)(COP(=O)(O)O)[C@@H](O)[C@@H]1O`, 24%.
Turning to `Cc1ncc(C[n+]2csc(CCOP(=O)(O)OP(=O)(O)O)c2C)c(N)n1`, the “activity change, negative = inhibition” value was -1.25%.
In the case of `CC(C)(C)CC(C)(C)c1cc(Cc2cc(C(C)(C)CC(C)(C)C)cc(-n3nc4ccccc4n3)c2O)c(O)c(-n2nc3ccccc3n2)c1` it was -4.25%.
For the compound `O=C(O)/C=C/C(=O)Nc1ccc(S(=O)(=O)Nc2nccs2)cc1`, the “activity change, negative = inhibition” value was -2.56%.
In the case of `C[Si](C)(C)O[Si](C)(C)C` it was 0.801%; in that of `CC(=O)Oc1cccc(C(=O)O)c1OC(C)=O`, -0.444%.
The figure for `CCCCCCCCCCCCOCCCN` is -0.748%; for `Cc1cccc(C)c1NC(=O)C1CCCCN1C` (stereo not given) it is 7.66%.
Consider `O=S(=O)(O)CCCS(=O)(=O)O`, for which the “activity change, negative = inhibition” value was -0.758%.
In the case of `N[C@@H](Cc1cc(I)c(Oc2ccc(O)c(I)c2)c(I)c1)C(=O)O` it was 12.6%.
